Results on eleven molecules are retold here after PubChem BioAssay (Tox21).

Several values for one entry are separate records, joined by “and”; a condition that tells them apart may be missing. Identical values can stand only once. Results filed as inconclusive are left out. The source holds several records for some structures; these can differ, active in one and inactive in another. Activity calls are given as the source filed them. Unless noted, calls follow the shape of the dose curve; as a rule, active = well fitted curve in the direction sought with a large enough effect in the repeat runs; inconclusive = weak or mixed curves; inactive = no such curve, though single readings can be large; an effect the other way counts as inactive or inconclusive.

Experiment [1] is described as follows: Human pregnane X receptor (PXR) small molecule agonists, qHTS cell viability counter screen (AID 1346977). Also: nearly all actives have a fitted effect of over 50% in size. Also: potency is read from the fitted curve at half-maximal effect. An outline of the steps: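 PXR-Luc HepG2 cells (2,000/well, 5% charcoal-stripped FBS) preincubated 5 hr, then exposed to compounds 24 hr at 37 C. Viability read in the same wells by CellTiter-Fluor fluorescence, reagent added at 23 hr, 1 hr incubation.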

Experiment [2] is described as follows: Caspase-3/7 induction in HepG2 cells by small molecules, qHTS assay (AID 1346978). Also: nearly all actives have a fitted effect of over 15% in size. In outline:
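Wild-type HepG2 cells, 2,000/well, settled 5 hr at 37 C and 5% CO2, then compound-treated for 17 hr; caspase-3/7 activity read by luminescent Caspase-Glo 3/7 after 30 min at room temperature.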

The nature of experiment [3]: Caspase-3/7 induction in CHO-K1 cells by small molecules, qHTS cell viability counter screen (AID 1346979). Also: nearly all actives have a fitted effect of over 35% in size. Also: potency is read from the fitted curve at half-maximal effect. An outline of the steps:
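Wild-type CHO-K1 cells (1,500/well) treated with compound after 5 h plating; after 16 h at 37C, viability read as CellTiter-Fluor fluorescence following 1 h reagent incubation, in the same wells as the caspase read.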
(In general: qHTS replaces the single test concentration by a dilution series.)

The nature of experiment [4]: Caspase-3/7 induction in CHO-K1 cells by small molecules, qHTS assay (AID 1346980). Also: nearly all actives have a fitted effect of over 15% in size. In outline:
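Wild-type CHO-K1 cells exposed to compounds for 17hr at 37 C, 5% CO2. Caspase-3/7 activity then measured by Caspase-Glo 3/7 luminescence after 30min at room temperature.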

A short description of experiment [5]: Caspase-3/7 induction in HepG2 cells by small molecules, qHTS cell viability counter screen (AID 1346981). Also: nearly all actives have a fitted effect of over 30% in size. Also: potency is read from the fitted curve at half-maximal effect. An outline of the steps: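 In this quantitative HTS counter screen, compounds delivered in DMSO were left on unmodified HepG2 cells for 16 hr at 37 C. Viability was then determined fluorometrically with CellTiter-Fluor, in parallel with caspase-3/7 induction in the same wells.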

In experiment [6] the target is Nuclear receptor subfamily 1 group I member 2 (Homo sapiens) (UniProt O75469). As to the kind of experiment: Human pregnane X receptor (PXR) small molecule agonists, qHTS assay (AID 1346982). Also: nearly all actives have a fitted effect of over 35% in size. Also: potency is read from the fitted curve at half-maximal effect. In outline: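 Reporter HepG2 cells expressing PXR-Luc are cultured in charcoal-stripped FBS (5%), treated with compounds for 24 hr at 37 C, and assayed by ONE-Glo luminescence after 30 min at room temperature.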
Sequence of Nuclear receptor subfamily 1 group I member 2 (Homo sapiens) (O75469 whole entry, looked up): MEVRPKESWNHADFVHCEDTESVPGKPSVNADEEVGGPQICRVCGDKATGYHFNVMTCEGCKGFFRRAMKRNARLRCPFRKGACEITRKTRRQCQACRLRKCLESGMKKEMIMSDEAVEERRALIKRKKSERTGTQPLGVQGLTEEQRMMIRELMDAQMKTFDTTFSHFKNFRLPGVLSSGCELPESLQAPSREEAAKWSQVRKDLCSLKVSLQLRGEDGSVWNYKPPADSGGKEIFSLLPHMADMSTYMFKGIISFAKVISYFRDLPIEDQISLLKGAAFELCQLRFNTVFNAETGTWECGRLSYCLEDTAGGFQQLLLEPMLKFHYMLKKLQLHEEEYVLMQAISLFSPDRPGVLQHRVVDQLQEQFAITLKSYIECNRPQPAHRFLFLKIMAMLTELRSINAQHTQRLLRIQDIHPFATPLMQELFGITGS

The target of experiment [7] is Acetylcholinesterase (Homo sapiens) (UniProt P22303). As to the kind of experiment: Acetylcholinesterase (AChE) small molecule antagonists: colormetric cell-based qHTS assay (AID 1347395; calls by dose curve; also: nearly all actives have a fitted effect of over 30% in size). An outline of the steps: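 SH-SY5Y cells attached overnight, exposed to compound 30 min at 37 C, then given DTNB/acetylthiocholine; after 90 min at 37 C, colorimetric thiocholine read gives cellular AChE activity.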
Sequence of Acetylcholinesterase (Homo sapiens) (P22303 whole entry, looked up): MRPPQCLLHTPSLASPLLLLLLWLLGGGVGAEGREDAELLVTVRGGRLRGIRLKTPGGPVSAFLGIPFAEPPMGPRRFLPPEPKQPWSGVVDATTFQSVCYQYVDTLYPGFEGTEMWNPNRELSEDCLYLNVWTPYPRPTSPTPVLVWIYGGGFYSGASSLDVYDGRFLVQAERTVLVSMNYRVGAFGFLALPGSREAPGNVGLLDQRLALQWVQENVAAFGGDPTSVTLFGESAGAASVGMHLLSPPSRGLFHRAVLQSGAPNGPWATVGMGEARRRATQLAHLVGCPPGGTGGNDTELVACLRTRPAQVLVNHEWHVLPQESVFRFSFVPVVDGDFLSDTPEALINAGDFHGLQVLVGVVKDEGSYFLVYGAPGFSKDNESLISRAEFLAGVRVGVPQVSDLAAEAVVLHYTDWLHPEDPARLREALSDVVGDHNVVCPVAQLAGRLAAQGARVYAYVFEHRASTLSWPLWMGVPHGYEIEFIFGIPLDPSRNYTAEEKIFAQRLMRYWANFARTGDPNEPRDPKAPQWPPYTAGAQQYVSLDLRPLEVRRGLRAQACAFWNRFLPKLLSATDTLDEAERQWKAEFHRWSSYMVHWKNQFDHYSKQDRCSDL

For experiment [8] the target is unchanged. The experiment can be described thus: Acetylcholinesterase (AChE) small molecule antagonists: enzyme-based qHTS assay (AID 1347397; calls by dose curve; also: nearly all actives have a fitted effect of over 55% in size; also: potency is read from the fitted curve at half-maximal effect). Particulars: Potency: AChE enzyme activity inhibition. In outline: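 In this quantitative HTS, compounds from the Tox21 10K collection were preincubated 30 min at ambient temperature with recombinant human AChE dispensed at 50 mU/mL. Hydrolysis of acetylthiocholine was then followed for 10 min by DTNB colour development.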

Experiment [9] shares this target. As to the kind of experiment: Acetylcholinesterase (AChE) small molecule antagonists: fluorescence cell-based qHTS assay (AID 1347398; calls by dose curve; also: nearly all actives have a fitted effect of over 50% in size; also: potency is read from the fitted curve at half-maximal effect). Conditions: Potency: AChE activity. In outline:
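Cells (SH-SY5Y) attached overnight, were dosed with compound or DMSO vehicle for 30 min at 37 C, and then incubated 40 min at room temperature with acetylthiocholine and Thiolite Green; green fluorescence indexed AChE activity.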

Experiment [10] shares this target. The experiment can be described thus: Acetylcholinesterase (AChE) small molecule antagonists: enzyme-based qHTS assay with human liver microsomes (AID 1347399; calls by dose curve; also: nearly all actives have a fitted effect of over 60% in size; also: potency is read from the fitted curve at half-maximal effect). Particulars: Potency: qHTS inhibition. In outline:
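Recombinant human AChE (50 mU/mL in the enzyme mix) and human liver microsomes (0.25 mg/mL final) were preincubated with compound and NADPH (0.25 mg/mL final) for 30 min at 37 C. Acetylthiocholine/DTNB was then added; thiocholine was read colorimetrically after 10 min at room temperature.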

Experiment [11] addresses Cytochrome P450 2D6 (Homo sapiens) (UniProt P10635). The experiment can be described thus: Cytochrome P450 Family 2 Subfamily D Member 6 (CYP2D6) small molecule antagonists: luciferase reporter qHTS assay (AID 1671196). Also: nearly all actives have a fitted effect of over 50% in size. Also: potency is read from the fitted curve at half-maximal effect. In outline:
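Test chemicals meet CYP2D6 plus proluciferin substrate (10 min, RT); NADPH regenerating solution then drives turnover for 1 h. Detection reagent halts the reaction; luminescence measured after 20 min.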

In experiment [12] the target is Cytochrome P450 2C19 (Homo sapiens) (UniProt P33261). The experiment can be described thus: Cytochrome P450 Family 2 Subfamily C Member 19 (CYP2C19) small molecule antagonists: luciferase reporter qHTS assay (AID 1671197). Also: nearly all actives have a fitted effect of over 65% in size. Also: potency is read from the fitted curve at half-maximal effect. An outline of the steps:
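Luminescent readout of CYP2C19 activity: luciferin product detected 20 min after adding detection reagent. Before that, compound and enzyme-substrate mix preincubated 10 min at room temperature; NADPH-regenerating system started a 1 h, 37C reaction. Ketoconazole as positive control.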
Background: Reporter assays use an easily measured gene product as a stand-in for the process of interest.

Experiment [13] concerns the target Cytochrome P450 2C9 (Homo sapiens) (UniProt P11712). As to the kind of experiment: Cytochrome P450 Family 2 Subfamily C Member 9 (CYP2C9) small molecule antagonists: luciferase reporter qHTS assay (AID 1671198). Also: nearly all actives have a fitted effect of over 50% in size. Also: potency is read from the fitted curve at half-maximal effect. An outline of the steps: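 P450-Glo proluciferin substrate with CYP2C9 enzyme; 10 min RT preincubation, then NADPH regeneration 1 h at 37C; luciferin detection reagent 20 min RT, luminescence in relative luminescence units.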

Experiment [14] has as its target Cytochrome P450 1A2 (Homo sapiens) (UniProt P05177). The experiment can be described thus: Cytochrome P450 Family 1 Subfamily A Member 2 (CYP1A2) small molecule antagonists: luciferase reporter qHTS assay (AID 1671199). Also: nearly all actives have a fitted effect of over 50% in size. Also: potency is read from the fitted curve at half-maximal effect. An outline of the steps: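 Steps: enzyme-substrate mix dispensed; test compounds and furafylline control pinned in; 10 min room temperature; NADPH regeneration solution added, 1 h; reaction stopped with luciferin detection reagent; luminescence read after 20 min.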

For experiment [15], the target named is Voltage-gated inwardly rectifying potassium channel KCNH2 (Homo sapiens) (UniProt Q12809). As to the kind of experiment: Human Ether-a-go-go-Related Gene (hERG) channel small molecule antagonists: fluorescence cell-based qHTS assay (AID 1671200). Also: nearly all actives have a fitted effect of over 50% in size. Also: potency is read from the fitted curve at half-maximal effect. An outline of the steps:
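hERG-U2OS cells plated overnight at 37 C, loaded with FluxOR II dye 1 h at RT in dark; after 10 min, thallium stimulus added. Fluorescence (480/540 nm) read kinetically for 2 min at 1 s intervals.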
(hERG is a cardiac potassium channel; its block is linked to QT prolongation.)

For experiment [16], the target named is Cytochrome P450 3A4 (Homo sapiens) (UniProt P08684). As to the kind of experiment: Cytochrome P450 Family 3 Subfamily A Member 4 (CYP3A4) small molecule antagonists: luciferase reporter qHTS assay (AID 1671201). Also: nearly all actives have a fitted effect of over 50% in size. Also: potency is read from the fitted curve at half-maximal effect. In outline: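 P450-Glo CYP3A4 luminescent assay: compounds preincubated 10 min at room temperature with enzyme and proluciferin substrate, NADPH regeneration added, 1 h room-temperature reaction, stopped with luciferin detection reagent; luminescence read after 20 min. Ketoconazole positive control.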
Sequence of Cytochrome P450 3A4 (Homo sapiens) (P08684 whole entry, looked up): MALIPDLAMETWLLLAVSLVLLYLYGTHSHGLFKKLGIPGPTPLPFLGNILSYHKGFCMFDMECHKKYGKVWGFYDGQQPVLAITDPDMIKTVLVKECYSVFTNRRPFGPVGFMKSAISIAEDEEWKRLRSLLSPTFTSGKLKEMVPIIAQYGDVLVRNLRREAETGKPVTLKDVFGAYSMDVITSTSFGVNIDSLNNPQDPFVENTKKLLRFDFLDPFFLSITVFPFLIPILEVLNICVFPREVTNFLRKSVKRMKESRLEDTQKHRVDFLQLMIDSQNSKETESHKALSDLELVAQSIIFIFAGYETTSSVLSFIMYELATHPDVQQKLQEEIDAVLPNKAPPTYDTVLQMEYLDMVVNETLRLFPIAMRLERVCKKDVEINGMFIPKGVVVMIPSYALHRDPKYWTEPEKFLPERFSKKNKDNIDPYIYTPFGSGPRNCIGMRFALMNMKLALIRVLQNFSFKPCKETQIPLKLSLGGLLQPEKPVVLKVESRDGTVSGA

Sequence of Cytochrome P450 2D6 (Homo sapiens) (P10635 whole entry, looked up): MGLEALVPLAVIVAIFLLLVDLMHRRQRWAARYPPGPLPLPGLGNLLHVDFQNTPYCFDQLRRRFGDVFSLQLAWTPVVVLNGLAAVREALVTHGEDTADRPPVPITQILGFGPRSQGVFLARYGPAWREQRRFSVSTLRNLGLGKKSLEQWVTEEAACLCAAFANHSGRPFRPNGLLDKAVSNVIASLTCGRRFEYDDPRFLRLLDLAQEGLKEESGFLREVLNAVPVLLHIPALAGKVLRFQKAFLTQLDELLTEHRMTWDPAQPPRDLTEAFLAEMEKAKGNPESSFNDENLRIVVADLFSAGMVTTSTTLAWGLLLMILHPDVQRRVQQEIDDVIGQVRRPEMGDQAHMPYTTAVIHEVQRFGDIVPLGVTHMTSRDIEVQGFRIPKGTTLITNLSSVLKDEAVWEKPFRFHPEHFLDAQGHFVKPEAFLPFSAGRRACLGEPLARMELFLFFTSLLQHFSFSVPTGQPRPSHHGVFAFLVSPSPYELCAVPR
Sequence of Cytochrome P450 2C19 (Homo sapiens) (P33261 whole entry, looked up): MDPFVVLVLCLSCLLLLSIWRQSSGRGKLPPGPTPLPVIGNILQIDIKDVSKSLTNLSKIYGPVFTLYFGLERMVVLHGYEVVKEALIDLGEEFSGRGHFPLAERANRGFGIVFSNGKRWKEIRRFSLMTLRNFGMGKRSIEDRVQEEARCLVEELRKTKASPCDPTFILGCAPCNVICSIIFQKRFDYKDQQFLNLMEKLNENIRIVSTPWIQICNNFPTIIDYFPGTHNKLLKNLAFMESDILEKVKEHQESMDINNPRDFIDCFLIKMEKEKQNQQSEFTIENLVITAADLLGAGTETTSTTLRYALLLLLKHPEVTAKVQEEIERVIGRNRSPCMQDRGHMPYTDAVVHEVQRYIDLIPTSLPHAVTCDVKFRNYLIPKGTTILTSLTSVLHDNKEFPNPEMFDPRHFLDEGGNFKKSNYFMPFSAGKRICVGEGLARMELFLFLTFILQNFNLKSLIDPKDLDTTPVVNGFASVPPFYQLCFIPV
Sequence of Cytochrome P450 1A2 (Homo sapiens) (P05177 whole entry, looked up): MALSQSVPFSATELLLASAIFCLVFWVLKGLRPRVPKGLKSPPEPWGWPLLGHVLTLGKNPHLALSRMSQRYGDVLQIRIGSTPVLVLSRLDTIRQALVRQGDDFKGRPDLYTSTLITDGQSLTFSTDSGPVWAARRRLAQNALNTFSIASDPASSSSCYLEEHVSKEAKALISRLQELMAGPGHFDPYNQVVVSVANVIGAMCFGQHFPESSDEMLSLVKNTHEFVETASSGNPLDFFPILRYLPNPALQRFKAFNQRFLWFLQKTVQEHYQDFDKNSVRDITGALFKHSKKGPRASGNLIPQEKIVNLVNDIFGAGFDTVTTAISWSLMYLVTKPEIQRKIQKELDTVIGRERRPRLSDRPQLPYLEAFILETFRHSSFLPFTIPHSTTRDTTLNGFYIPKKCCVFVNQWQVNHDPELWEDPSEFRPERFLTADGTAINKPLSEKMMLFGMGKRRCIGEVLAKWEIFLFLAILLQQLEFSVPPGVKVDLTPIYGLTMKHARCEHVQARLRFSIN
Sequence of Cytochrome P450 2C9 (Homo sapiens) (P11712 whole entry, looked up): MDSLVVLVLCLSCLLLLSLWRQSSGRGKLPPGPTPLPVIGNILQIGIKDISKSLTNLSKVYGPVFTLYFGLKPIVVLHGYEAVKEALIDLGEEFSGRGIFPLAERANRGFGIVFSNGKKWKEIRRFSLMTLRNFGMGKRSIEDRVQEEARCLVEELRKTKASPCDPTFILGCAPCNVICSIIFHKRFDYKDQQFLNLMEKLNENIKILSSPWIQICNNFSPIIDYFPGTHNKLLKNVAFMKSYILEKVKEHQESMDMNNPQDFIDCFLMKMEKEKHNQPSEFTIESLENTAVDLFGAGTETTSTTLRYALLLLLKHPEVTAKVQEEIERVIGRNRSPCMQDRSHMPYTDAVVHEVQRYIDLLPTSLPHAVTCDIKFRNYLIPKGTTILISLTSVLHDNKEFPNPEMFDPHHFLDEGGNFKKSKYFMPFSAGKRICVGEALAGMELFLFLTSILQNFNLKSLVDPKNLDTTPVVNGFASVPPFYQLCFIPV
Sequence of Voltage-gated inwardly rectifying potassium channel KCNH2 (Homo sapiens) (Q12809 whole entry, looked up): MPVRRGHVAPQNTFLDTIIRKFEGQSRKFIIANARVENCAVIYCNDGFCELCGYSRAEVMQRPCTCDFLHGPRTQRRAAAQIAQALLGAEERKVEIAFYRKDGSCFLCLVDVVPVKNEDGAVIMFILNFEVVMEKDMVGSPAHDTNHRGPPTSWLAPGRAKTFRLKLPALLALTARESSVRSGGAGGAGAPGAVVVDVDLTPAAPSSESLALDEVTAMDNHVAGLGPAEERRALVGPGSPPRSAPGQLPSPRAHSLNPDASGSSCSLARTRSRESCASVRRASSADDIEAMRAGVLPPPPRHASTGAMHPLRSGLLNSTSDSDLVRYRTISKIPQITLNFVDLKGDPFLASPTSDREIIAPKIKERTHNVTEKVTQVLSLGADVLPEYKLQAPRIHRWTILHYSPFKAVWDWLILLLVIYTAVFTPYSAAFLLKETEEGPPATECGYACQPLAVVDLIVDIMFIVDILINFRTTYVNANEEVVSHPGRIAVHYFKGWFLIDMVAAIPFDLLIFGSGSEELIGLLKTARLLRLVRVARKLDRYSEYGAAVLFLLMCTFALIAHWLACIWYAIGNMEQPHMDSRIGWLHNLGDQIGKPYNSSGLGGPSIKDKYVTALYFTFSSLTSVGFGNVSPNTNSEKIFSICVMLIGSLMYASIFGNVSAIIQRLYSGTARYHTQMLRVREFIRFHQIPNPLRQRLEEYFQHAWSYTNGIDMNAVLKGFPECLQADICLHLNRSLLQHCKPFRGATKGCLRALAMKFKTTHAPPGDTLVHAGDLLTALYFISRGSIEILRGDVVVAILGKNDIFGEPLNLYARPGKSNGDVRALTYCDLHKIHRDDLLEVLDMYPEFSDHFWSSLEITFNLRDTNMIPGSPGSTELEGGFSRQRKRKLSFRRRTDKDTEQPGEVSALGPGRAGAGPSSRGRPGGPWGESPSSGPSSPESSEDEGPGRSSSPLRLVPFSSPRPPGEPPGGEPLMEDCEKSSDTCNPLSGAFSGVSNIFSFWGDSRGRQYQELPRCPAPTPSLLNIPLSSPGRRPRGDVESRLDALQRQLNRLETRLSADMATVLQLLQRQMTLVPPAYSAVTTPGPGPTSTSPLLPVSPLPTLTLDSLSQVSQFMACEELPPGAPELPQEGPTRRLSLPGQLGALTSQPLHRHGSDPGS

As to `O=C1CCCO1`, the Potency result in experiment [1], in experiment [2], in [3], in experiment [4], in [5] and in experiment [6] was “inactive” in each case. Moreover, the Potency entry in [7], in experiment [8], in experiment [9], in experiment [10], in experiment [11] and in experiment [12] was “inactive” in each case. Also, the Potency result in experiment [13], in experiment [15] and in [16] was “inactive” each time. In addition, the Potency in experiment [14] is 34.7 µM (active) and inactive.

For `CC(C)COC(=O)c1ccccc1C(=O)OCC(C)C`, the Potency result in [1], in [2], in experiment [3], in experiment [4], in experiment [5] and in experiment [6] was “inactive” each time. Also, the Potency entry in experiment [7], in [8], in experiment [9], in experiment [10], in experiment [11] and in experiment [16] was “inactive” each time. Besides, the Potency in experiment [12] is 10 µM (active) and 11.2 µM (active); in [13], 28.3 µM (active) and 11.2 µM (active); in [14] it was 12.6 µM (active) and 8.94 µM (active).

For the molecule `O=C(O)CF`, the Potency entry in experiment [1], in [2], in experiment [3], in [4], in experiment [5] and in experiment [6] was “inactive” throughout. For the same molecule, the Potency result in experiment [7], in experiment [8], in experiment [9], in experiment [10], in experiment [11] and in experiment [12] was “inactive” each time. Moreover, the Potency result in experiment [13], in [14], in experiment [15] and in experiment [16] was “inactive” throughout.

Regarding `O=C1C(Cl)=C(Cl)C(=O)c2ccccc21`, the Potency in [1] is 39.8 µM (active); in experiment [3], 4.34 µM (active) and 9.69 µM (active); in experiment [5] it was 61.3 µM (active); in experiment [8], 35.7 µM (active) and 25.2 µM (active); in experiment [9] it was 11.3 µM (active) and 25.2 µM (active); in [10], 79.9 µM (active) and 31.7 µM (active). Also, the Potency in [11] was 17.9 µM (active) and 17.8 µM (active); in [12] it was 7.99 µM (active) and 5.64 µM (active); in experiment [13], 5.04 µM (active) and 4.48 µM (active); in experiment [14], 17.9 µM (active) and 8.94 µM (active); in [15], 21.9 µM (active); in experiment [16], 17.9 µM (active) and 17.8 µM (active). In addition, the Potency entry in [2], in [4], in experiment [6] and in experiment [7] was “inactive” each time.

Consider `CC(C)(c1ccc(OCC2CO2)cc1)c1ccc(OCC2CO2)cc1` (stereo not given), for which the Potency result in experiment [1], in [2], in [3], in [4], in experiment [5] and in experiment [7] was “inactive” throughout. Besides, the Potency entry in experiment [8], in [9], in [10], in experiment [11], in experiment [14] and in [15] was “inactive” each time. In experiment [16], the Potency result is “inactive”. Also, the Potency was 69.5 µM (active) in experiment [6]; 50.9 µM (active) and 79.6 µM (active) in experiment [12]; 64.1 µM (active) and 39.9 µM (active) in experiment [13].

`CCOP(=O)(O)OCC` (tested in a mixture with another compound): the Potency entry in [1] is “inactive and 24.1 µM (active)”; in [3], “inactive and 24.1 µM (active)”; in experiment [5], “inactive and 68 µM (active)”; in experiment [6], “inactive and 4.29 µM (active)”; in [8], “inactive and 31.4 µM (active)”; in experiment [9] it was “inactive and 39.6 µM (active)”. Also, the Potency in experiment [11] is 40.3 µM (active) and 886 nM (active); in [12], 79 µM (active); in experiment [13], “inactive and 55.9 µM (active)”; in experiment [14], 79 µM (active); in [15] it was “inactive and 6.12 µM (active)”; in [16], “inactive and 55.9 µM (active)”. Besides, the Potency entry in experiment [2], in [4], in experiment [7] and in [10] was “inactive” in each case.

For `Nc1ncn[nH]1`, the Potency result in [1], in experiment [2], in [3], in [4], in [5] and in experiment [6] was “inactive” throughout. Further, the Potency entry in [7], in [8], in experiment [9], in experiment [10], in experiment [11] and in [12] was “inactive” in each case. For the same molecule, the Potency entry in [13], in experiment [14], in experiment [15] and in experiment [16] was “inactive” each time.

`CCOC(=O)c1ccccc1N`: the Potency result in [1], in experiment [2], in experiment [3], in experiment [4], in experiment [5] and in experiment [6] was “inactive” each time. Further, the Potency result in experiment [7], in experiment [8], in experiment [9], in [10], in experiment [11] and in experiment [12] was “inactive” throughout. The Potency entry in [13], in experiment [15] and in experiment [16] was “inactive” throughout. The Potency in [14] was 28.1 µM (active) and 31.7 µM (active).

For `Brc1ccc(Br)cc1`, the Potency entry in experiment [1], in experiment [2], in experiment [3], in [4], in [5] and in experiment [6] was “inactive” throughout. The Potency result in experiment [7], in [8], in experiment [9], in experiment [10], in experiment [11] and in [12] was “inactive” each time. Also, the Potency entry in experiment [13], in [14], in experiment [15] and in experiment [16] was “inactive” throughout.

For `CCOP(=O)(OCC)OCC`, the Potency result in experiment [1], in [2], in experiment [3], in experiment [4], in experiment [5] and in experiment [6] was “inactive” each time. The Potency entry in experiment [7], in experiment [8], in experiment [9], in experiment [10], in [11] and in experiment [15] was “inactive” each time. The Potency result in experiment [16] is “inactive”. The Potency in experiment [12] is 49.4 µM (active) and inactive; in experiment [13], 35 µM (active) and inactive; in experiment [14], 17.5 µM (active) and inactive.

In the case of `CC(O)CN(CC(C)O)CC(C)O` (stereo not given), the Potency result in experiment [1], in experiment [2], in [3], in experiment [4], in [5] and in experiment [6] was “inactive” each time. Also, the Potency result in experiment [7], in [8], in experiment [9], in [10], in [11] and in [12] was “inactive” each time. Also, the Potency result in experiment [13], in [14], in experiment [15] and in experiment [16] was “inactive” throughout.
